# Measurements as given in PubChem BioAssay AID2013 (Sanford-Burnham Center for Chemical Genomics, 2009).
# Screen size: about 290,000 compounds; about 370 (0.13%) were called active. Shown is part of a subset that was picked to be rich in actives. Entries with a potency or affinity are not part of this list. A number with no mark means an inactive call.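 Rule for the calls: active = spots per cell inhibited over 60%, with over 100 cells counted and total cytoplasm intensity under 500,000; inconclusive = wells with under 100 cells, flagged as likely toxic; inactive = the rest.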
# Target: G-protein coupled receptor 55 (Homo sapiens) (UniProt Q9Y2T6)
# Experiment: inhibition of LPI-stimulated GPR55 beta-arrestin translocation – imaging, U2OS, beta-arrestin-GFP, LPI agonist, primary screen (AID 2013);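 note: U2OS cells stably carrying GPR55 and arrestin-GFP stimulated by 5 µM LPI near EC80; imaged beta-arrestin-GFP aggregate spots per cell after agonist stimulation; plate controls were LPI-stimulated DMSO wells for no effect and DMSO wells without LPI for full effect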
# Settings: LPI antagonism, at 10 µM, active compounds read high
# Sequence of G-protein coupled receptor 55 (Homo sapiens) (Q9Y2T6 whole entry, looked up): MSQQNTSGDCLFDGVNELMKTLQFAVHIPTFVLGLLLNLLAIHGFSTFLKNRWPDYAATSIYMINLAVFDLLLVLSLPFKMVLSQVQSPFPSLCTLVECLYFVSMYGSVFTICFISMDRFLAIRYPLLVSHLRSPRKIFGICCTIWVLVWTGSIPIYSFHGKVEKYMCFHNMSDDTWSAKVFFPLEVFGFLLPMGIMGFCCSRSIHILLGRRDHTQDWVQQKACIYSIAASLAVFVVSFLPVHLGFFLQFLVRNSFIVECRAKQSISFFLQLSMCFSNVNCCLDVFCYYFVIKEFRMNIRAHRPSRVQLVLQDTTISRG
row,Structure (SMILES),inhibition
1,NC(=O)c1cc(-c2ccccc2)nc(N2CCCCCC2)n1,-8.5%
2,CCC(=O)NC(Nc1sc2c(c1C(=O)OC)CCC2)C(Cl)(Cl)Cl (stereo unspecified),-15.1%
3,CCCc1nc2c(=O)n(C)c(=O)nc-2n(C)n1,-5.2%
4,CCOC(=O)c1c(NC(=O)C2=C(C)NC(=S)NC2c2ccc(F)cc2)sc(C)c1C (stereo unspecified),64.1% (active)
5,CCOC(=O)C1=C(C)NC(C)=C(C(=O)OC)C1c1cccc([N+](=O)[O-])c1 (stereo unspecified),14.8%
6,CC(=O)Nc1ccc(C(=O)OCC(=O)Nc2ccccc2Sc2ccccc2)cc1,16.2%
7,COc1ccc(/C=C2\SC(N)=NC2=O)cc1,-7%
8,CC(=O)N(C1=C(O)c2ccccc2C(=O)C1=O)C1CCCCC1,-3.7%
9,COc1ccc(C(=O)C2CCCN(C(=O)c3noc4c3CCCC4)C2)c(C)c1 (stereo unspecified),15.3%
10,Cc1noc(C)c1CN(C(=S)NC1CC1)c1ccccc1,4.1%
11,COc1ccc(OC)c(CNc2c(C=O)c(=O)[nH]c3ccccc23)c1,1.2%
12,Cc1cc(C)c(C)c(OCCN2CC(C)OC(C)C2)c1 (stereo unspecified),-23.1%
13,COc1ccc2[nH]c3c(=O)n(/N=C/c4ccc(OC)c(CN5CCCC5)c4)c(C)nc3c2c1,11.7%
14,O=C(O)c1ccc2c(c1)S(=O)(=O)N=C1CCCCCN12,16.8%
15,COC(=O)C1=C(C)N(Cc2ccc(OC)cc2)C(=O)/C1=C\c1ccco1,0.4%
16,NC(=O)C1CCN(C(=O)C2CC(=O)N(c3ccc(F)cc3)C2)CC1 (stereo unspecified),-0.2%
17,CCOC(=O)c1cnc(SC)nc1Oc1cccc(NC(=O)c2cccc(Cl)c2Cl)c1,9.1%
18,Cc1cccc(C)c1NC(=O)CN(C)CC(=O)Nc1cc(Cl)ccc1C#N,6.8%
19,COc1ccc(Cl)cc1-n1c(C)cc(C=O)c1C,-3.7%
20,COCCNC(=O)C(OC(=O)CC1Sc2ccccc2NC1=O)c1ccncc1 (stereo unspecified),1.2%
21,Cc1ccc(/C=C2\C(=O)NC(=O)N2C)o1,6.8%
22,O=C(NCc1cccnc1)C(=O)Nc1ccc([N+](=O)[O-])cc1,-2.9%
23,O=S(=O)(c1ccc(Br)cc1)c1nc(-c2ccco2)oc1NCC1CCCO1 (stereo unspecified),-16.8%
24,CC1NC(=S)N(C2CCCCC2)C1=O (stereo unspecified),2.5%

row,Structure (SMILES),inhibition
1,O=C(NCC(=O)N(c1ccccc1)C(C(=O)NCC1CCCO1)c1ccccc1)c1ccco1 (stereo unspecified),-16.3%
2,COc1cc(Br)c(-c2sc(Nc3ccccc3)n[n+]2-c2ccccc2)cc1OC,40.4%
3,CCOc1cc(-c2noc(CCC(=O)NCC3CCCO3)n2)ccc1OC (stereo unspecified),0%
4,C=CCn1c(CCc2ccccc2)nnc1SCC(N)=O,1.8%
5,O=C(Nc1ccc(F)cc1F)c1cc(-c2ccco2)nc2ccccc12,7.3%
6,Oc1ccccc1/C=N/n1cnnc1,-8.4%
7,Cc1ccccc1NC(=O)CSC(N)=O,1.9%
8,C=CCNC(=O)/C(C#N)=C/c1ccccc1[N+](=O)[O-],13.3%
9,Cc1cc(C)c(C(=O)Nc2ccc(S(=O)(=O)Nc3onc(C)c3C)cc2)c(C)c1,4.6%
10,CCOC(=O)c1ccc(NC(=S)N2CCC(O)CC2)cc1,1%
11,CNC(=S)N(CCc1c(C)[nH]c2ccc(Cl)cc12)Cc1cccs1,79.7% (active)
12,COc1ccc(CCNC(=O)[C@H](C)NC(=O)[C@@H]2CSC3c4ccccc4C(=O)N32)cc1 (stereo partly specified),9.5%
13,Cn1c(=O)c2c(ncn2Cc2nnc(N)s2)n(C)c1=O,3.3%
14,CCC(=O)N1CCc2cc(Br)cc(S(=O)(=O)NCCN3CCCCC3C)c21 (stereo unspecified),77.2% (active)
15,CC(C)CCNc1c(-c2cccs2)nc2ccccn12,8.2%
16,CC1CCCN(C(=O)Cn2nnc(-c3ccccc3F)n2)C1 (stereo unspecified),4.4%
17,CN(CC(=O)Nc1cccc(F)c1)CC(=O)Nc1ccccc1Oc1ccccc1,2.5%
18,COC(=O)c1ccccc1NC(=S)NC(=O)c1ccc2c(c1)OCO2,7.9%
19,CCN(CC)S(=O)(=O)c1ccc(N2CCOCC2)c(NC(=O)COc2ccccc2C#N)c1,-13.6%
20,CN(C1CCCCC1)S(=O)(=O)c1ccc(NC(=O)C2CCCCC2)cc1,0.9%
21,COC(=O)C1CCN(C2=C(NS(=O)(=O)c3ccc(Cl)cc3)C(=O)c3ccccc3C2=O)CC1,2%
22,COc1ccc(-c2csc(Nc3cccc(C)n3)n2)cc1C,13.8%
23,CCOC(=O)c1c(N)sc(N)c1C(=O)OCC,6.2%
24,COc1cc2c(cc1OC)-c1nc3ccccc3c(=O)n1C(C)(C)C2,4.8%

row,Structure (SMILES),inhibition
1,Cc1cccc(NC(=O)C2C3C=CC4(O3)C2C(=O)N(CCCN2CCCC2)C4C(=O)NC2CCCC(C)C2C)c1 (stereo unspecified),-6.5%
2,O=C(NCc1ccco1)C1(c2ccc(Br)cc2)CCCC1,1.4%
3,CCOC(=O)c1ccc(NC(=O)c2ccc3c(c2)C(=O)N(Cc2cccnc2)C3=O)cc1,-16.9%
4,COc1cc(C2=NOC(C(=O)Nc3cc(C)on3)C2)cc(OC)c1OC (stereo unspecified),0.6%
5,O=C(Nc1ccccc1N1CCOCC1)c1cccc(NS(=O)(=O)c2ccc(F)c(F)c2)c1,2.6%
6,Cc1cc(NC(=O)CN(C)S(=O)(=O)c2cnc[nH]2)ccc1Br,0.7%
7,N=c1c(C(=O)NCc2ccco2)cc2c(=O)n3ccccc3nc2n1C1CCCC1,7.5%
8,O=C(NCC1CC1)Nc1ccc(Cl)cc1,10.7%
9,Cc1ccc(-c2noc(CSc3nnc(Cc4cccs4)n3-c3ccccc3)n2)cc1,16.9%
10,COc1ccccc1/C=C(/C#N)C(=O)O,7%
11,COc1ccc(NC(=O)C(Cl)=C(Cl)Cl)cn1,6.1%
12,CC(C)c1ccc(C2CC(=O)c3cnc(NC(=O)c4ccco4)nc3C2)cc1 (stereo unspecified),6.3%
13,Cc1ccc(-c2csc3ncnc(Oc4cccc5ccc(C)nc45)c23)cc1,3.8%
14,Oc1ccccc1N=Nc1nc(-c2ccccc2)c(-c2ccccc2)[nH]1,15.7%
15,Cc1ccc(CNc2nc(C)cs2)cc1,4.7%
16,COc1ccccc1-c1c(-c2ccc(O)cc2O)n[nH]c1C(F)(F)F,5.7%
17,CC(C)CNC(=O)CC(c1ccccc1)c1ccccc1,-4.4%
18,COc1cccc2c1OCC(CN1CCN(Cc3ccccc3F)C(CCO)C1)=C2 (stereo unspecified),8.5%
19,CCOC(=O)C(C)(C)N(Cc1cccc(C)c1)S(=O)(=O)c1ccc(Cl)c([N+](=O)[O-])c1,73.8% (active)
20,CN(C)c1ccc(/C=C/c2ccc3ccccc3[n+]2C)cc1,5.6%
21,Cc1c(CN2CCN(CC(C)(C)C)C(CCO)C2)[nH]c2ccccc12 (stereo unspecified),7.5%
22,S=C(Nc1cccc(Cl)c1)Nc1ccccc1Oc1ccccc1,8.7%
23,Cc1ccc(C(=O)NC2CCN(CC(=O)Nc3c(C)cc(C)cc3C)CC2)cc1,3.2%
24,Cc1ccc(-c2nnc(Oc3ccc(NC(=O)c4ccccc4)cc3)c3ccccc23)cc1,9.6%

row,Structure (SMILES),inhibition
1,CC(=O)N(C(C)=O)c1nc(-c2ccccc2)cn1/N=C/c1ccccc1,7.8%
2,O=C(CN(c1ccc(Cl)cc1)S(=O)(=O)c1ccc(Cl)c([N+](=O)[O-])c1)NCCc1ccc(F)cc1,7.2%
3,Cc1ccc(C)c(-c2cc(C(=O)Nc3sc(C)c(C)c3C(N)=O)c3ccccc3n2)c1,18%
4,CC(C)(C)OC(=O)N1CCC(NC(=O)c2[nH]cnc2C(=O)N[C@@H](Cc2ccccc2)C(=O)OCc2ccccc2)CC1,41.8%
5,COc1ccc(C(OCC(O)CNCCc2ccccc2)c2ccc(OC)cc2)cc1 (stereo unspecified),8.1%
6,O=C(NCc1ccccn1)c1ccc(Cl)c(S(=O)(=O)N2CCCCCC2)c1,21.3%
7,Fc1ccc(NC(=S)NC2CCN(Cc3ccccc3)CC2)cc1,28.1%
8,COC(=O)c1sccc1NC(=S)N1CCCCC1,-4.6%
9,Cc1cc(C)n(/C(=C\N(C)C)C(=O)c2ccc(Cl)cc2)n1,6.9%
10,CCOc1ccc(N(C)S(=O)(=O)c2ccc3[nH]cc(C(=O)NCC4CCCO4)c(=O)c3c2)cc1 (stereo unspecified),8.3%
11,CCOC(=O)c1c(C)n(C)c2cc(Br)c(OC)cc12,7.4%
12,CCSc1nnc(-c2cccs2)o1,-4.1%
13,COc1cc(NC(=O)c2cc(C)no2)cc(OC)c1OC,3.4%
14,CC12CCC(C(=O)N(Cc3ccccc3)Cc3ccccc3)(OC1=O)C2(C)C (stereo unspecified),3.1%
15,CC(C)CCNC(=O)CN(Cc1ccc(F)cc1)C(=O)CCC(=O)Nc1ccccn1,4.6%
16,COc1cc(C(=O)NCC(=O)OCC(=O)c2ccc[nH]2)cc(OC)c1OC,-22.9%
17,COc1cccc(OC)c1C1=NC(C)(C)CO1,6.1%
18,Cc1ccc(-n2c(C)csc2=N)cc1,6.4%
19,Cc1c([C@H]2[C@@H](CC#N)C2(C)C)c2ccccc2n1C,-0.3%
20,Cc1[nH]nc(SCC(=O)N2CCCCC2)c1[N+](=O)[O-],-23.3%
21,CCCCn1c(N)c(-c2nc3ccccc3o2)c2c([N+](=O)[O-])nn(CC)c(=O)c21,4.8%
22,Nc1cc(=O)[nH]c(SC/C=C/c2ccccc2)n1,-21.6%
23,CCCCCCCCOC(=O)CCc1c(C)[nH]c(=S)[nH]c1=O,-16.9%
24,CN1C(=O)/C(=C\c2cc(N=Nc3ccccc3)ccc2O)SC1=S,19.5%
